Among the test systems are DU-145 prostate; K-562 leukemia; MALME-3M melanoma; MDA-MB-231 breast; RXF 393 renal; SF-268 CNS; SF-295 CNS; SF-539 CNS; UACC-257 melanoma; M14 melanoma; HCT-15 colon; HT29 colon; SNB-75 CNS; SNB-19 CNS; U251 CNS; SK-MEL-5 melanoma; UACC-62 melanoma; LOX IMVI melanoma; SK-MEL-28 melanoma.
Common to all, as to assay: NCI-60 one-dose screen, 48 h (100 = growth as untreated, 0 = no growth, -100 = all killed)
Common to all, as to settings: 10 µM unless noted

This is part of a sample that, as a whole, favours compounds with a hit. Of some 83,000 tested, about 20% had one in any assay.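 The endpoint reported here, percent growth, reads 100 for growth as untreated, 0 for no net growth and -100 for all cells dead.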 A number with no mark means an inactive call. Calls of active or inactive are those of the source. Rule for the calls: active = growth percent below 10; inactive = the rest.

`CC1=CC(C)(C)Nc2ccc(Cc3ccc4c(c3)C(C)=CC(C)(C)N4)cc21`: the growth is 98.1% in the assay with DU-145 prostate; 114% in the assay on K-562 leukemia; 87.2% in the assay with MALME-3M melanoma; 86.1% in the assay on MDA-MB-231 breast; 79.6% in the assay with RXF 393 renal; 103% in the assay on SF-268 CNS. Further, the growth is 139% in the assay with SF-295 CNS; 96.6% with SF-539 CNS; 93.7% with UACC-257 melanoma; 96.1% with M14 melanoma; 101% with HCT-15 colon; 103% with HT29 colon. The growth in the assay on SNB-75 CNS was 86.3%; in the assay with SNB-19 CNS, 93.4%; with U251 CNS, 93.5%; with SK-MEL-5 melanoma, 92.8%; in the assay on UACC-62 melanoma it was 84.1%; in the assay with LOX IMVI melanoma it was 88.7%. Moreover, in the assay on SK-MEL-28 melanoma, the growth is 104%.

`COc1ccccc1NS(=O)(=O)c1ccc2oc(SC(C)C)nc2c1`: the growth was 98.9% in the assay with DU-145 prostate; 45.8% with K-562 leukemia; 81.7% with MALME-3M melanoma; 86.5% with MDA-MB-231 breast; 107% in the assay with RXF 393 renal; 89.8% in the assay with SF-268 CNS. Also, the growth in the assay with SF-295 CNS was 88.5%; in the assay on SF-539 CNS it was 103%; in the assay on UACC-257 melanoma, 71.8%; in the assay on M14 melanoma, 110%; in the assay with HCT-15 colon, 125%; in the assay with HT29 colon, 96.3%. Further, the growth with SNB-75 CNS was 102%; in the assay on SNB-19 CNS, 93.7%; in the assay on U251 CNS it was 138%; in the assay with SK-MEL-5 melanoma, 49.9%; in the assay with UACC-62 melanoma, 59.9%; in the assay with LOX IMVI melanoma it was 146%. Also, the growth with SK-MEL-28 melanoma was 115%.

On to `CC(O)CN1CC(O)=C(c2nc3ccccc3s2)C1=N` (stereo not drawn), for which the growth in the assay with DU-145 prostate is 115%; with K-562 leukemia, 105%; with MALME-3M melanoma, 97.6%; with MDA-MB-231 breast, 108%; in the assay with RXF 393 renal, 113%; in the assay on SF-268 CNS it was 108%. For the same molecule, the growth was 129% in the assay on SF-295 CNS; 104% in the assay with SF-539 CNS; 119% in the assay on UACC-257 melanoma; 114% in the assay with M14 melanoma; 158% in the assay on HCT-15 colon; 104% in the assay with HT29 colon. The growth was 99.3% with SNB-75 CNS; 96.5% in the assay with SNB-19 CNS; 157% with U251 CNS; 105% with SK-MEL-5 melanoma; 102% in the assay on UACC-62 melanoma; 211% with LOX IMVI melanoma. Further, in the assay on SK-MEL-28 melanoma, the growth was 131%.

As for `COC(=O)c1cccc(NC(=O)c2ccc(-c3cccc(N)c3)o2)c1`, the growth in the assay on DU-145 prostate was 110%; in the assay on K-562 leukemia, 94.9%; with MALME-3M melanoma it was 91.1%; in the assay on MDA-MB-231 breast it was 99.4%; in the assay with RXF 393 renal it was 102%; with SF-268 CNS, 100%. Besides, the growth with SF-295 CNS is 98.4%; in the assay with SF-539 CNS, 92.6%; in the assay on UACC-257 melanoma, 112%; in the assay with M14 melanoma it was 112%; with HCT-15 colon it was 96.6%; with HT29 colon, 107%. In addition, the growth was 93.2% with SNB-75 CNS; 95.5% in the assay with SNB-19 CNS; 104% with U251 CNS; 81.8% in the assay with SK-MEL-5 melanoma; 91.4% in the assay with UACC-62 melanoma; 99.6% with LOX IMVI melanoma. Besides, the growth with SK-MEL-28 melanoma is 102%.

Take `C#CCOc1ccc2ncnc(NCc3cccc(NC(=O)CCl)c3)c2c1`: the growth with DU-145 prostate was 77.9% [8.25 µM]; in the assay with K-562 leukemia, 11.7% [8.25 µM]; in the assay on MALME-3M melanoma, 57.4% [8.25 µM]; in the assay on MDA-MB-231 breast, 45.3% [8.25 µM]; with RXF 393 renal it was 42.3% [8.25 µM]; in the assay with SF-268 CNS, 41.9% [8.25 µM]. The growth was 93.9% [8.25 µM] in the assay on SF-295 CNS; 49.5% [8.25 µM] with SF-539 CNS; 63.8% [8.25 µM] in the assay with UACC-257 melanoma; 51.3% [8.25 µM] with M14 melanoma; 22.6% [8.25 µM] in the assay with HCT-15 colon; 19.9% [8.25 µM] with HT29 colon. For the same molecule, the growth was 55.7% [8.25 µM] in the assay with SNB-75 CNS; 37.8% [8.25 µM] in the assay on SNB-19 CNS; -19.2% [8.25 µM] (active) in the assay with U251 CNS; 23.8% [8.25 µM] in the assay with SK-MEL-5 melanoma; 31.8% [8.25 µM] in the assay on UACC-62 melanoma; 46.7% [8.25 µM] with LOX IMVI melanoma. In the assay on SK-MEL-28 melanoma, the growth is 58.1% [8.25 µM].

In the case of `Cc1[nH]c(-c2ccc3cc[nH]c3c2)c2c1C(=O)CCCC2`, the growth is 79.1% with DU-145 prostate; 26.2% in the assay with K-562 leukemia; 56.2% with MALME-3M melanoma; 43.2% in the assay on MDA-MB-231 breast; 68.1% in the assay on RXF 393 renal; 64.8% in the assay on SF-268 CNS. The growth is 38.8% with SF-295 CNS; 48.6% in the assay with SF-539 CNS; 47.7% in the assay on UACC-257 melanoma; 51.6% in the assay with M14 melanoma; 30.6% with HCT-15 colon; 27.4% in the assay with HT29 colon. Besides, the growth with SNB-75 CNS is 6.65% (active); in the assay with SNB-19 CNS, 53.1%; in the assay with U251 CNS, 48.5%; with SK-MEL-5 melanoma, 49.6%; in the assay on UACC-62 melanoma, 24.8%; in the assay with LOX IMVI melanoma, 16.2%. In addition, the growth in the assay with SK-MEL-28 melanoma is 66.2%.

Consider `Cc1ccc2c(c1)C(=O)/C(=C/c1cccc(OCC(=O)c3ccc(Cl)cc3)c1)CS2`, for which the growth was 108% in the assay on DU-145 prostate; 29.2% with K-562 leukemia; 95.9% with MALME-3M melanoma; 61.9% in the assay with MDA-MB-231 breast; 4.49% (active) with RXF 393 renal; 108% in the assay with SF-268 CNS. Besides, the growth in the assay on SF-295 CNS was 125%; in the assay with SF-539 CNS it was 112%; in the assay with UACC-257 melanoma it was 120%; in the assay with M14 melanoma, 107%; with HCT-15 colon, 81.3%; in the assay with HT29 colon it was 87.9%. Moreover, the growth in the assay on SNB-75 CNS was 87.6%; in the assay on SNB-19 CNS, 93.9%; in the assay on U251 CNS, 89.7%; in the assay on SK-MEL-5 melanoma, 85.1%; with UACC-62 melanoma, 76.2%; in the assay with LOX IMVI melanoma it was 75.3%. In addition, the growth in the assay on SK-MEL-28 melanoma was 123%.

The values above are taken from PubChem BioAssay (NCI).
